From PubChem BioAssay (NCATS)
Values without a mark were called inactive. Inconclusive results are not listed. The source made the active and inactive calls. Unless noted, calls follow the shape of the dose curve; as a rule, active = well fitted curve in either direction with a large enough effect (not every such curve was filed as active); inconclusive = small, poorly fitted or top-dose-only effect, or another doubt; inactive = flat fitted curve, though single readings scatter. Residues, ends and D or L forms follow the SMILES beside them.

How the values were obtained:
[1] = molecular target: Lysosomal acid glucosylceramidase (Homo sapiens) (UniProt P04062); assay: Glucocerebrosidase-p2 (AID 348; in the data active = potency below about 10 µM; also: potency is read from the fitted curve at half-maximal effect); settings: purified GBA, blue fluorogenic substrate, 40 min
Chain of Lysosomal acid glucosylceramidase (Homo sapiens) (P04062 whole entry, looked up): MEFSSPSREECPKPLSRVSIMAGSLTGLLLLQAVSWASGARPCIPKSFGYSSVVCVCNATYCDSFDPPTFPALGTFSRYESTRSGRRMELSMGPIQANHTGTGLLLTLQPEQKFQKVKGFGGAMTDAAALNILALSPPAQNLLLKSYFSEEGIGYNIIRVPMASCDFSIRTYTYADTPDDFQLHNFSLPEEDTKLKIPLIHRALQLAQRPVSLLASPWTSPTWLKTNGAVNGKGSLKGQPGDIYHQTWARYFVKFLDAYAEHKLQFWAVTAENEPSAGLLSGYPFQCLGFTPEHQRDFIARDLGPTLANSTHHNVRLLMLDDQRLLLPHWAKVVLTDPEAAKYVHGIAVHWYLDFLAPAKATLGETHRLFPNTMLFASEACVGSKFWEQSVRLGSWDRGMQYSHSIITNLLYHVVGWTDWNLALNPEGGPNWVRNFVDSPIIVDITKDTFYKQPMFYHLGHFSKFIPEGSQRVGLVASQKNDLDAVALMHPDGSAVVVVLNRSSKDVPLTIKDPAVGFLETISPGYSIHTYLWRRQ
Procedure, shortened: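 Normal human glucocerebrosidase (0.2 nM) with blue fluorogenic substrate (80 uM final) in citrate/phosphate pH 5.9 with 10mM sodium taurocholate, 0.01% tween-20; 40 min RT, NaOH/glycine stop; fluorescence Ex 365/Em 440; AC50 from a titration from 0.6 nM upwards.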

[2] = AP1 Signaling Pathway (AID 357); settings: ME-180 AP-1-bla reporter, EGF-induced, beta-lactamase ratio, 5 h; at 7.69 µM (top of the series) unless noted;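 also: ME-180 reporter cells stimulated with EGF at its EC50 level; % is scaled to controls: 0 for no effect and ±100 for the full control effect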
Procedure, shortened: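 Beta-lactamase reporter under AP-1 response element, ME-180 background. Stimulus: EC50 EGF. Compound exposure 5 h, 37 °C. Detection: CCF4, 2.5 h RT, 460/530 nm. Values: AC50 from titration.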

[3] = molecular target: Cytochrome P450 1A2 (Homo sapiens) (UniProt P05177); assay: p450-cyp1a2 (AID 410; calls by dose curve; also: potency is read from the fitted curve at half-maximal effect;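 as to activity change, negative = inhibition: -100% = full effect of reference inhibitor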); settings: recombinant CYP1A2, luciferin-ME demethylation, luminescence; series mostly up to 11.4 µM
Chain of Cytochrome P450 1A2 (Homo sapiens) (P05177 whole entry, looked up): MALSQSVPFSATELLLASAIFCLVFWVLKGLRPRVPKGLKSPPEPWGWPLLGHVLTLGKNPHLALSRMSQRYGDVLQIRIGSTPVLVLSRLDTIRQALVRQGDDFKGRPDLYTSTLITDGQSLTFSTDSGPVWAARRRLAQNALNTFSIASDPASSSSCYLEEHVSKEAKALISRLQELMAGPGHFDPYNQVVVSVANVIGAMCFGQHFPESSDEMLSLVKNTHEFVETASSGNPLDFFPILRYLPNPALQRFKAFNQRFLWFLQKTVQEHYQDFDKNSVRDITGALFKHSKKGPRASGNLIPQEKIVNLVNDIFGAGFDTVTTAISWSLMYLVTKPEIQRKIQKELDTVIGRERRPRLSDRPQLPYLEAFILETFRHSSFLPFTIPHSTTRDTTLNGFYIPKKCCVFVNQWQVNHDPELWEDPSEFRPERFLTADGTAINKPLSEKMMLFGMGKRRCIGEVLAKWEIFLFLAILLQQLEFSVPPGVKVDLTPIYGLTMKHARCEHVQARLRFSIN
Procedure, shortened: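 Luminescent demethylation readout: Luciferin-ME (100uM, equal to Km) turned over by 20nM CYP1A2 for 60 min at room temperature after NADPH regeneration addition, following 10 min compound preincubation. Normalization used 57 uM furafylline as full inhibition.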

[4] = NFAT Signaling Pathway (AID 444); settings: Jurkat NFAT-bla M1, carbachol, beta-lactamase ratio, 5 h; at 7.69 µM (top of the series) unless noted;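 also: carbachol stimulus at about its EC50 of 1 µM final; % is scaled to controls: 0 for no effect and ±100 for the full control effect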
Procedure, shortened: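 Jurkat cells with NFAT-driven β-lactamase reporter and co-expressed M1 receptor, stimulated with carbachol (final 1 uM, ~EC50), compound titration, 5 h at 37 °C. CCF4 loaded 1 h at RT; 460/530 nm ratio gave %activity and AC50.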

[5] = Stat Signaling Pathway (AID 446); settings: ME-180 (cervical carcinoma) SIE beta-lactamase reporter, IL-6 stimulated, 5 h; at 7.69 µM (top of the series) unless noted;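 also: ME-180 cervical cancer cells given 40 pM IL-6 alongside compound; SIE-controlled beta-lactamase reporter measured as 460/530 nm FRET emission ratio; % is scaled to controls: 0 for no effect and ±100 for the full control effect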
Procedure, shortened: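 Overnight-plated ME-180 cells bearing a STAT Inducible Element beta-lactamase reporter; 5 h co-exposure to compound and 40 pM IL-6; values normalized to 300 pM IL-6 and 125 nM JAK inhibitor controls.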

[6] = molecular target: Glucocorticoid receptor (Homo sapiens) (UniProt P04150); assay: GR-GFP Redistribution (AID 450;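 active = compounds whose dose series gives a full or clear partial fitted curve of increased nuclear translocation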; also: potency is read from the fitted curve at half-maximal effect); settings: U2OS GR-GFP nuclear translocation, laser cytometry, 2 h
Chain of Glucocorticoid receptor (Homo sapiens) (P04150 whole entry, looked up, the tested form may be a part): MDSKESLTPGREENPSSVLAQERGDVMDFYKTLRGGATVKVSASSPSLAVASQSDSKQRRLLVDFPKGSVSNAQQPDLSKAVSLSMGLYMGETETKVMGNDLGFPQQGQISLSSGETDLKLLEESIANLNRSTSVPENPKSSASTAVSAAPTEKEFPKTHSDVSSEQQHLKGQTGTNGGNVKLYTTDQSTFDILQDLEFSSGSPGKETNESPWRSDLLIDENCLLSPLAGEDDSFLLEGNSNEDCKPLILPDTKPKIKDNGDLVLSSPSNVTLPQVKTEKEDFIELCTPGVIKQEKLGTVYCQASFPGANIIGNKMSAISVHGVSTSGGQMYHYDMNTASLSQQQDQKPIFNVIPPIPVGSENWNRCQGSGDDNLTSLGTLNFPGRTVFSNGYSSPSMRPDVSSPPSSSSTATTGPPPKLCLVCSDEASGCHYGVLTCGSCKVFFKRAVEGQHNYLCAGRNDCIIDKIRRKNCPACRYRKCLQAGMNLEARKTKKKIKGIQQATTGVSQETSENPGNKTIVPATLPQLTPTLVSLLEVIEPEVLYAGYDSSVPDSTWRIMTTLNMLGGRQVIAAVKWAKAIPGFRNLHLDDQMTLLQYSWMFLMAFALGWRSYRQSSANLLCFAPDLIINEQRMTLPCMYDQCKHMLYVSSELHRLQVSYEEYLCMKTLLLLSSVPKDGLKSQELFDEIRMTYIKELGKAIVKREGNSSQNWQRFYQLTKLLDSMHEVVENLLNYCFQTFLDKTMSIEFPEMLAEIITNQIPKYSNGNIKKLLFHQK

[7] = molecular target: Glucocorticoid receptor (Homo sapiens) (UniProt P04150); assay: GR-EFC Redistribution (AID 451; calls by dose curve; also: potency is read from the fitted curve at half-maximal effect); settings: CHO-K1 GR-EFC translocation, beta-gal luminescence, 2 h
Procedure, shortened: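 CHO-K1 cells expressing nuclear EA and GR-ED fragments of b-gal; compounds titrated up to 46 uM final, 2 h at 37 C. GR nuclear translocation read as complemented b-gal luminescence after 1 h RT detection.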

[8] = molecular target: Mitogen-activated protein kinase 10 (Mus musculus) (UniProt Q61831); assay: JNK3 AlphaScreen Assay (AID 530); settings: JNK3 lysate, c-Jun phosphorylation; series mostly up to 11.4 µM;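 also: kinase came from lysate of stimulated human HepG2 cells; signal reports phosphorylation of biotinylated GST-cJun 1-79 at Ser73 with 10 µM ATP; % is scaled to controls: 0 for no effect and ±100 for the full control effect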
Procedure, shortened: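 Activity was read by AlphaScreen after JNK3-containing HepG2 lysate (cytokine pre-activated) phosphorylated biotinylated GST-cJun with 10 uM ATP at room temperature. Phospho-Ser73 cJun antibody with Protein-A acceptor beads provided detection.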

[9] = molecular target: 3',5'-cyclic-AMP phosphodiesterase 4B (Homo sapiens) (UniProt Q07343); assay: qHTS Assay for Inhibitors of PDE-IV (AID 607; active = well fitted activation curve with a large enough effect in the main read-out, with a control signal flat, not every such curve was filed as active; also: % of control where 0% means no effect); settings: HEK293 ACTOne CNG channel cells, membrane potential fluorescence; series mostly up to 22.9 µM
Chain of 3',5'-cyclic-AMP phosphodiesterase 4B (Homo sapiens) (Q07343 whole entry, looked up): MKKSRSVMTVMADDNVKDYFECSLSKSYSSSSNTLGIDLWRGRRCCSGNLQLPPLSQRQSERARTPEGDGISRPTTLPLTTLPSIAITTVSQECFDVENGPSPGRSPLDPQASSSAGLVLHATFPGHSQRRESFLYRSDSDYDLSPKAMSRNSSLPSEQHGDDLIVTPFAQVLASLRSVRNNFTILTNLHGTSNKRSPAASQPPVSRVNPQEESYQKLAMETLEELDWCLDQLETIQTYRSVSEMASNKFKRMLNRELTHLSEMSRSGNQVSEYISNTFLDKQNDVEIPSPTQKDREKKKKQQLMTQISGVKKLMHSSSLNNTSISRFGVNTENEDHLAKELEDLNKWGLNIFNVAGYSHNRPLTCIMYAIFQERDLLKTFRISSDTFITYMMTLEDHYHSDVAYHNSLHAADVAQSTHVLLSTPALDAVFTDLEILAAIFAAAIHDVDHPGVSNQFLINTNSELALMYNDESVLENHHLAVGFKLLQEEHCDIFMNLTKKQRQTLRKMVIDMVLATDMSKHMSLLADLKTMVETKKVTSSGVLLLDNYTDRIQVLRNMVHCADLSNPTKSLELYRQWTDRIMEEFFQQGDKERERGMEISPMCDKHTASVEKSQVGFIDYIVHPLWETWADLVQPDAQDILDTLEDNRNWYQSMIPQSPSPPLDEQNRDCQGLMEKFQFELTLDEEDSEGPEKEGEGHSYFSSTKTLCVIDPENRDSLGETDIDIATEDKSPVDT
Procedure, shortened: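 Live HEK293 cells with a modified cyclic nucleotide-gated (CNG) channel report intracellular cAMP via membrane-potential dye fluorescence (ex 535/em 590 nm). Endogenous PDE-IV was targeted. Compounds were tested at up to 22.9 uM final; RO 20-1724 100 uM served as control.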

SMILES	Potency [1]	activity change, negative = inhibition [2]	activity change, negative = inhibition [3]	activity change, negative = inhibition [4]	activity, negative = inhibition [5]	Potency [6]	Potency [7]	Potency [8]	Potency [9]	Potency [3]
c1ccc2c(c1)C(=Nc1ccc(N=C3c4ccccc4-c4ccccc43)cc1)c1ccccc1-2	> 11.4 µM	-0.81%	-19.6% [at 2.29 µM]	10.5%	4.55%	> 46 µM	> 9.22 µM	inactive	inactive	
O=C(O)c1cccc(OCCO)c1	> 11.4 µM	7.9%		-28.1%	13.6%	> 46 µM	> 9.22 µM	inactive	inactive	inactive
CN(CC(=O)O)Cc1oc(CO)cc(=O)c1O	> 11.4 µM	6.02%		10%	5.1%	> 46 µM	> 9.22 µM	inactive	inactive	inactive
O=C(O)c1ccc([N+](=O)[O-])c(P(=O)(O)O)c1	> 11.4 µM	-2.71%		12.7%	-0.293%	> 46 µM	> 9.22 µM	inactive	inactive	inactive
CC(C)=C[C@H]1[C@@H](COC(=O)c2ccccc2Cl)C1(C)C	> 11.4 µM	8.2%		12.7%	-1.06%	> 46 µM	> 9.22 µM	inactive	inactive	3.98 µM (active)
O=C(O)/C=C\C(=O)Nc1ncn[nH]1	> 11.4 µM	8.44%		2.25%	2.6%	> 46 µM	> 9.22 µM	inactive	inactive	inactive
NCC(=O)N[C@H](CO)C(=O)O (HELM PEPTIDE1{G.[dS]}$$$$V2.0)	> 11.4 µM	12.3%		-7.28%	10.1%	> 46 µM	> 9.22 µM	inactive	inactive	inactive
Cc1ncc(CN=Cc2ccc(Cl)cc2)c(N)n1	> 11.4 µM	-0.312%		23.1%	3.08%	> 46 µM	> 9.22 µM	inactive	inactive	5.01 µM (active)
CC1(CCC(=O)OC2CCCCC2)OCCO1	> 11.4 µM	4.96%		19.8%	4.55%	> 46 µM	> 9.22 µM	inactive	inactive	inactive
Cc1ccnc(NS(=O)(=O)c2ccc(N=[N+]=[N-])cc2)n1	> 11.4 µM	-2.39%		4.09%	1.25%	> 46 µM	> 9.22 µM	inactive	inactive	inactive
C[C@@H]1C[C@H](C)CN(S(=O)(=O)c2cc(Cl)c(Oc3ccc([N+](=O)[O-])cc3Cl)c(Cl)c2)C1	> 11.4 µM	16.4%		-22.6%	20.1%	> 46 µM	> 9.22 µM	inactive	inactive	inactive
O=C(O)[C@H]([C@H]1NCCS1)N1C(=O)c2ccccc2C1=O	> 11.4 µM	20.1%		8.05%	3.15%	> 46 µM	> 9.22 µM	inactive	inactive	5.01 µM (active)
C[C@](O)(c1ccccc1)c1nccc2ccccc12	> 11.4 µM	-0.483%		3.41%	-8.29%	> 46 µM	> 9.22 µM	inactive	inactive	inactive
CN1CCCC[C@@H]1CCN1CCCCC1	> 11.4 µM	4.46%		-9.35%	3.65%	> 46 µM	> 9.22 µM	inactive	inactive	0.01 µM (active)
